Each structure is given as a SMILES string. “And” between values parts separate entries of the source, which are not always exact repeats. Identical values can stand only once. Inconclusive results are not listed. Unmarked numbers belong to inactive results. The source made the active and inactive calls. The call rests on the fitted dose curve; in most records, active means well fitted activation curve with a large enough effect; inconclusive means small, poorly fitted or top-dose-only effect; inactive means no such curve, though single readings can be large or run the other way.
Potency means the concentration at half of the fitted maximal effect.

Sequence of Cellular tumor antigen p53 (Homo sapiens) (P04637 whole entry, looked up): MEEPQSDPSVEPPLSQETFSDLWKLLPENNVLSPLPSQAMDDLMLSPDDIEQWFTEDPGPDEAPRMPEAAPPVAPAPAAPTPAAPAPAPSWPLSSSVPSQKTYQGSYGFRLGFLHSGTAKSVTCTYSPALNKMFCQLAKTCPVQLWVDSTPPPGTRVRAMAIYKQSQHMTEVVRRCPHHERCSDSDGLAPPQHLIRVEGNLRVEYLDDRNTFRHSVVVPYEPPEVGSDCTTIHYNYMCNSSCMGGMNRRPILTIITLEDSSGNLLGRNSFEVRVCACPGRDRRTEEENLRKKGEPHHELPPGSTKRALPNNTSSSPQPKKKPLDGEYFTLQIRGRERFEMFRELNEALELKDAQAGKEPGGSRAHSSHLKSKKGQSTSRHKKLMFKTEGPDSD

The target of the assay is Cellular tumor antigen p53 (Homo sapiens) (UniProt P04637). As to the kind of experiment: Primary qHTS for small molecule compounds that upregulate eGFP-tagged delta133p53alpha (in N-terminal) cells. (AID 2060322). Further: nearly all actives have a fitted effect of over 75% in size.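 On activation: series mostly up to about 56 µM; 0% = DMSO vehicle and 100% = reference activator.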 The following applies: NCI-H358 eGFP-delta133p53alpha fluorescence, 24 h; activation: active compounds read high. The method in brief:
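NCI-H358 cells pre-induced 24 h with 10 ng/ml doxycycline to express N-terminal eGFP-delta133p53alpha, then dosed 24 h at 37C without doxycycline; fixed, Hoechst-stained, GFP intensity by laser scanning cytometry, normalized to DMSO (0%) and 57.5 uM 5-azacytidine (100%).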
Background: In qHTS, concentration-response curves come from the screen itself.
For the compound `CCO[C@H]1CN(C2CCC(O)(c3ccc4c(c3)OCO4)CC2)C[C@@H]1NC(=O)CNC(=O)c1cccc(C(F)(F)F)c1` (stereo partly specified), the activation was 10.5%.

Turning to `CCCc1cc(C)[nH]c(=O)c1CNC(=O)c1cc(-c2ccnc(N3CCN(C)CC3)c2)cc2c1cnn2C(C)C`, the activation is -12.3%. The same measure, in the same setting: next, `O=C(Nc1ccccc1Br)NC1CCN(c2ccc(C(F)(F)F)cn2)C1` (stereo unspecified): 0.477%.

In the case of `N#CC(c1ccnc(OCc2ccc(CN3CCOCC3)cc2)n1)c1nc2ccccc2s1` (stereo unspecified), the activation is 0.477%. On the same count and under the same terms, next, `CC(C)c1ccccc1OC(=O)NCCc1ccc2ccccc2c1`: 2.39%; `CCn1c2ccccc2c2cc(CNC)ccc21`: 12.4%; `Cc1ccc(Cl)cc1N(CC(=O)Nc1c(F)cccc1F)S(C)(=O)=O`: 0.955%.

Consider `CNc1ccc([N+](=O)[O-])cc1-n1cnc(-c2ccc(C(F)(F)F)cc2)c1`, for which the activation was 5.25%. The same measure, in the same setting: for `COc1ccc(C(=O)NCc2cc(C(C)C)no2)cc1OC1CCN(C)CC1` the value was 4.77%; for `COc1ccc(CN2CCN(C(=O)CCNC(=O)c3ccc(C(C)(C)C)cc3)CC2)cc1`, -7.16%; for `Cc1onc(-c2ccccc2Cl)c1C(=O)N(C)c1ccc(Cl)cc1`, -1.43%. As to `CS(=O)(=O)c1ccc([C@@H](O)[C@@H](CF)NC(=O)C(Cl)Cl)cc1`, the activation was -2.82% and -2.86%. On the same count and under the same terms, for `CC[C@H]1CN(c2nc(N)c(C(N)=O)nc2Cl)CCN1C1CCN(Cc2ccc(Cl)cc2)CC1` the value was 3.34%; for `O=S(=O)(Nc1ccccc1N1CCCCC1)c1ccc(Cl)s1`, -11.9%.

`c1ccc(C(OC2CCN(CCCc3nn[nH]n3)CC2)c2ccccc2)cc1`: the activation was -4.77%.

`COc1ccc2cc(-c3cc(-c4cc(Cl)cc(Cl)c4)nn3C(C)c3ccc(C(=O)NCCC(=O)O)cc3)ccc2c1` (stereo unspecified): the activation was 29.1%. Same read-out and setting: for `COc1cc(Br)c(Nc2nc(-c3c(C)nc4ncccn34)cs2)c(Br)c1` the value was 14.8%. The same measure, in the same setting: next, `O=c1[nH]c2ccccc2n1CCN1CCN(c2cccc(C(F)(F)F)c2)CC1`: -3.34%. On to `CC1(C)CC(NC(=O)C(=O)Nc2ccc(Br)cc2)CC(C)(C)N1`, for which the Potency is 13.5 µM (active).

Take `C[C@]12CC[C@@H]3c4ccc(OC(=O)c5ccccc5)cc4CC[C@H]3[C@@H]1CC[C@@H]2O`: the activation was 14.3%. For the compound `Cc1ccccc1NC(=O)Nc1ccc(CN2C(=O)N([C@@H](CC(C)C)C(=O)N[C@@H](CC(=O)O)c3ccccc3)C(=O)C2(C)C)cc1`, the activation is -2.86%.

`Cc1[nH]cnc1C1CCN(c2nc3cccc4c3n2CCC4=O)CC1`: the activation was 1.43%. With `Cc1ccc2[nH]c(=O)c(C3=NN(C(=O)CCC(=O)O)C(c4ccc(Br)cc4)C3)c(-c3ccccc3)c2c1` (stereo unspecified), the activation was -22.4%.

For `COc1cccc(OC)c1-c1nc(C(=O)N[C@@H](CC(C)C)C(=O)O)cn1-c1ccnc2cc(Cl)ccc12`, the activation is -8.59%. In the case of `Cc1ccnc(NC(=O)C(C)c2cccc(C(=O)c3ccccc3)c2)c1` (stereo unspecified), the activation was -19.6%. The same measure, in the same setting: next, `CCCn1c(=O)c2[nH]c(-c3ccc(OCC(=O)O)cc3)nc2n(CCC)c1=O`: -5.73%; `O=C(O)c1ccc(S(=O)(=O)N(Cc2ccc(OC(F)(F)F)cc2)c2ncc(C(F)(F)F)cc2Cl)cc1`: -2.86%; `CCOC(=O)[C@H](CCc1ccccc1)CC1(C(=O)N[C@H]2CCc3ccccc3N(CC(=O)O)C2=O)CCCC1`: 6.21%. On the same count and under the same terms, next, `CCC1C(=O)N(C)c2cnc(Nc3ccc(C(=O)NC4CCC(N5CCN(CC6CC6)CC5)CC4)cc3OC)nc2N1C(C)C` (stereo unspecified): 37.2%. On the same count and under the same terms, for `O=C(CCc1nnc2n(Cc3ccc(Cl)cc3)c(=O)c3ccccc3n12)NCCC1=CCCCC1` the value was 4.3%; for `CC1(C)CC(=O)N(CCCCN2CCN(c3ncccn3)CC2)C(=O)C1`, -2.86%. Regarding `O=C(O)c1cccc(S(=O)(=O)N2CCc3ccccc3C2)c1`, the activation was -7.64%.

As to `CNS(=O)(=O)CC1CCC(N(C)c2ncnc3[nH]ccc23)CC1` (stereo unspecified), the activation was -0.477%. The same measure, in the same setting: for `COc1cc2ncnc(Oc3ccc(CC(=O)Nc4cnn(C(C)C)c4)cc3)c2cc1OC` the value was 4.77%; for `c1cc(OCCCN2CCCCC2)ccc1CN1CCCCC1`, 5.25%. Consider `CNc1ccc([N+](=O)[O-])c(Nc2ccc3[nH]ncc3c2)n1`, for which the Potency is 10.7 µM (active).

The values are drawn from PubChem BioAssay (NCATS).
